Article PMC4552634, “A New Set of Chemical Starting Points with Plasmodium falciparum Transmission-Blocking Potential for Antimalarial Drug Discovery” (PLoS ONE, 2015)
The campaign covered roughly 13,000 compounds. About 3,200 (25%) showed an effect of 50% or more. The list shows a part of the results.

test system: P. falciparum stage V gametocytes; design: BacTiter-Glo ATP luminescence viability of purified stage V gametocytes in 384-well plates, per cent inhibition versus DMSO; settings: 48 h, 5 µM; inhibitor

Going from `CC(C)(C)Oc1ccc(CC2NC3(C(=O)N(Cc4ccc(C(C)(C)C)cc4)c4ccccc43)C3C(=O)N(c4ccc(Br)cc4)C(=O)C23)cc1` (centres unmarked) [TCMDC-139774] to `COc1ccc(-c2ccccc2OCCCNc2nc(NCCc3ccc(O)cc3)nc(N3CCNCC3)n2)cc1` [TCMDC-134136], the “% Inhibition” value rises from 1.203% to 51.13%.

First: CC(C)C1C(O)=C(c2ccc3ccccc3c2)C(=O)N1Cc1cccc(F)c1 (centres unmarked) [TCMDC-141811]
Second: Cc1cc(N2CCCC2)nc(Nc2ccc(NC(=O)Cc3ccccc3)cc2)n1 [TCMDC-124967]
The “% Inhibition” value of the first is higher: 28.08% for the first, -3.146% for the second.

Compared with `Oc1ccccc1CNCc1ccc(-c2cnc(N3CCCC(c4ccccc4)C3)nc2)cc1` (centres unmarked) [TCMDC-133768], `CN(CCc1ccccc1)c1ncc(-c2ccccc2CNCc2ccccc2O)cn1` [TCMDC-132575] is higher in “% Inhibition” value: -9.076% for the first, 53.28% for the second.

Going from `CCCN(CC1CC1)c1ncc(-c2ccccc2CNCc2ccccc2O)cn1` [TCMDC-132574] to `Oc1ccc(CCNc2nc(NCc3ccccc3-c3ccccc3)nc(N3CCCNCC3)n2)cc1` [TCMDC-133386], the “% Inhibition” value rises from -10.65% to 28.34%.

Compared with `O=c1cc(NCCCCNCc2cccc(Cl)c2)[nH]c2ccccc12` [TCMDC-139311], `Clc1ccc2c(NCc3ccccc3)ccnc2c1` [TCMDC-125506] is higher in “% Inhibition” value: -48.31% for the first, -30.27% for the second.

First: CCCC(C)NC(=O)/C=C/c1ccccc1-c1cccc(OC)c1 (centres unmarked) [TCMDC-136229]
Second: CCOC(=O)c1c(NC(=O)c2ccccc2)sc2c(O)c(CN(CC)CC)ccc12 [TCMDC-124066]
The “% Inhibition” value of the first is higher: -11.68% for the first, -13.75% for the second.

Going from `CN1C(C)(C)CC(NC(=O)c2ccc(-c3nc4cc(Cl)c(Cl)cc4[nH]3)cc2)CC1(C)C` [TCMDC-139250] to `CN1C(C)(C)CC(NC(=O)c2ccc(-c3nc4ccc(Cl)cc4[nH]3)cc2)CC1(C)C` [TCMDC-139262], the “% Inhibition” value falls from 28.21% to -8.23%.

Compared with `COc1cc(C(=O)NC2CC(C)(C)N(C)C(C)(C)C2)ccc1-c1cc2cc(Cl)c(Cl)cc2[nH]1` [TCMDC-139227], `COc1cc(C(=O)NC2CC(C)(C)N(C)C(C)(C)C2)ccc1-c1nc2cc(Cl)c(Cl)cc2[nH]1` [TCMDC-139618] is higher in “% Inhibition” value: 47.65% for the first, 89.66% for the second.

First: COc1cc(C(=O)NC2CC(C)(C)NC(C)(C)C2)ccc1-c1cc2cc(Cl)c(Cl)cc2[nH]1 [TCMDC-139693]
Second: CCOc1cc(C(=O)NC2CC(C)(C)NC(C)(C)C2)ccc1-c1cc2cc(Cl)c(Cl)cc2[nH]1 [TCMDC-139960]
The “% Inhibition” value of the first is lower: -5.047% for the first, 72.27% for the second.

Going from `Cc1c(-c2ccc(C(=O)NC3CC(C)(C)NC(C)(C)C3)cc2)[nH]c2cc(Cl)c(Cl)cc12` [TCMDC-140975] to `CCOc1cc(C(=O)NC2CC(C)(C)NC(C)(C)C2)ccc1-c1nc2ccc(Cl)cc2[nH]1` [TCMDC-140404], the “% Inhibition” value falls from 52.66% to 39.53%.

Compared with `CCOc1cc(C(=O)NC2CC(C)(C)N(C)C(C)(C)C2)ccc1-c1nc2cc(Cl)c(Cl)cc2[nH]1` [TCMDC-140058], `O=C(Nc1ccc(F)c(Cl)c1)NC1CCN(c2ccnc3cc(Cl)ccc23)C1` (centres unmarked) [TCMDC-133404] is lower in “% Inhibition” value: 24.71% for the first, -39.28% for the second.

Going from `O=C(Nc1ccc(CN2CCCCC2)cc1)c1ccc(COc2ccc([N+](=O)[O-])cc2)o1` [TCMDC-123727] to `Cc1cc(NC(=O)c2ccco2)ccc1OC1CCN(Cc2ccccc2)CC1` [TCMDC-133965], the “% Inhibition” value rises from -23.78% to 12.37%.

Compared with `CC(C)Oc1ccc(CCCON2C(N)=NC(N)=NC2(C)C)cc1` [TCMDC-131759], `CC1(C)N=C(N)N=C(N)N1OCCCOc1cc(Cl)cc(Cl)c1` [TCMDC-131790] is higher in “% Inhibition” value: 12.88% for the first, 16.66% for the second.

Compared with `COc1ccc2nccc([C@@H](O)CN3CCC(NCc4nc5c(C#N)cccc5[nH]4)CC3)c2c1` [TCMDC-141116], `CCCCNc1ccc(C(=O)NC2CCN(C[C@H](O)c3ccnc4ccc(OC)cc34)CC2)cc1` [TCMDC-141038] is higher in “% Inhibition” value: -34.83% for the first, -7.518% for the second.

Going from `Oc1ccc(CCNc2nc(NCCCOc3ccccc3-c3ccncc3)nc(N3CCNCC3)n2)cc1` [TCMDC-134138] to `Oc1ccc(CCNc2nc(NCCCOc3ccccc3-c3cccnc3)nc(N3CCNCC3)n2)cc1` [TCMDC-134137], the “% Inhibition” value rises from 16.05% to 19.58%.

First: Oc1ccc(CCNc2nc(NCCOc3ccccc3-c3ccccc3)nc(N3CCNCC3)n2)cc1 [TCMDC-134131]
Second: Oc1ccc(CCNc2nc(NCCCOc3ccccc3-c3ccc(F)cc3)nc(N3CCNCC3)n2)cc1 [TCMDC-134135]
The “% Inhibition” value of the first is lower: -22.6% for the first, 12.8% for the second.

Compared with `Oc1ccc(CCNc2nc(NCCCOc3ccccc3-c3cccc(C(F)(F)F)c3)nc(N3CCNCC3)n2)cc1` [TCMDC-134134], `Oc1ccc(CCNc2nc(NCCCOc3ccccc3-c3ccc(C(F)(F)F)cc3)nc(N3CCNCC3)n2)cc1` [TCMDC-134139] is higher in “% Inhibition” value: 10.32% for the first, 56.06% for the second.

Compared with `Oc1ccc(CCNc2nc(NCc3ccccc3-c3ccc(C(F)(F)F)cc3)nc(N3CCCNCC3)n2)cc1` [TCMDC-133388], `Oc1ccc(CCNc2nc(NCc3ccccc3-c3ccc(C(F)(F)F)cc3)nc(N3CCNCC3)n2)cc1` [TCMDC-138323] is lower in “% Inhibition” value: 24.02% for the first, -0.8501% for the second.

Going from `Oc1ccc(CC2CCCN(c3nc(NCCCOc4ccccc4-c4ccccc4)nc(N4CCNCC4)n3)C2)cc1` (centres unmarked) [TCMDC-134279] to `OCCCCCCNc1nc(NCc2ccccc2-c2ccc(C(F)(F)F)cc2)nc(N2CCNCC2)n1` [TCMDC-134126], the “% Inhibition” value falls from 106% to 66.94%.

Going from `O=C(Nc1ccc(OC2CCN(Cc3ccccc3)CC2)c(Cl)c1)c1ccsc1` [TCMDC-133989] to `CCC(C)NC(=O)CN1CN(c2ccccc2)C2(CCN(C(=O)c3ccc(-c4ccccc4)cc3)CC2)C1=O` (centres unmarked) [TCMDC-125175], the “% Inhibition” value falls from 12.12% to -41.83%.

For `CC(=O)Nc1ccc(C(=O)Nc2cccc(-c3ccc(-c4nc5cc(C(F)(F)F)ccc5[nH]4)s3)c2)cn1` [TCMDC-136825], the “% Inhibition” value was 32.63%.
